According to PubChem BioAssay (NCATS):
Values without a mark were called inactive. Results filed as inconclusive are left out. Where a call stands in place of a potency, no number is given. Active and inactive are the calls of the source. Unless noted, the call rests on the fitted dose curve; in most records, active means well fitted curve in the direction sought with a large enough effect; inconclusive means small, poorly fitted or top-dose-only effect, or another doubt; inactive means no such curve, though single readings can be large; an effect the other way counts as inactive or inconclusive.

Key:
[1] = Natriuretic polypeptide receptor (hNpr1) antagonism - Pilot counterscreen GloSensor control cell line (AID 1347045; calls by dose curve; further: series mostly up to about 38 µM)
Procedure, shortened: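 The SNP-driven cGMP luminescence signal (50 uM, 20 min, room temperature) was measured in GloSensor HEK293 control cells. Compounds were tested as a LOPAC titration series and preincubated for 30-50 min.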

[2] = molecular target: Atrial natriuretic peptide receptor 1 (Homo sapiens) (UniProt P16066); assay: Natriuretic polypeptide receptor (hNpr1) antagonism - Pilot screen (AID 1347049; calls by dose curve;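 further: HEK293 cells with hNpr1 and GloSensor cGMP luciferase stimulated by 0.1 nM hNppA; agonist-evoked cGMP luminescence read 20 min after hNppA addition; series mostly up to about 58 µM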)
Atrial natriuretic peptide receptor 1 (Homo sapiens), sequence (P16066 whole entry, looked up): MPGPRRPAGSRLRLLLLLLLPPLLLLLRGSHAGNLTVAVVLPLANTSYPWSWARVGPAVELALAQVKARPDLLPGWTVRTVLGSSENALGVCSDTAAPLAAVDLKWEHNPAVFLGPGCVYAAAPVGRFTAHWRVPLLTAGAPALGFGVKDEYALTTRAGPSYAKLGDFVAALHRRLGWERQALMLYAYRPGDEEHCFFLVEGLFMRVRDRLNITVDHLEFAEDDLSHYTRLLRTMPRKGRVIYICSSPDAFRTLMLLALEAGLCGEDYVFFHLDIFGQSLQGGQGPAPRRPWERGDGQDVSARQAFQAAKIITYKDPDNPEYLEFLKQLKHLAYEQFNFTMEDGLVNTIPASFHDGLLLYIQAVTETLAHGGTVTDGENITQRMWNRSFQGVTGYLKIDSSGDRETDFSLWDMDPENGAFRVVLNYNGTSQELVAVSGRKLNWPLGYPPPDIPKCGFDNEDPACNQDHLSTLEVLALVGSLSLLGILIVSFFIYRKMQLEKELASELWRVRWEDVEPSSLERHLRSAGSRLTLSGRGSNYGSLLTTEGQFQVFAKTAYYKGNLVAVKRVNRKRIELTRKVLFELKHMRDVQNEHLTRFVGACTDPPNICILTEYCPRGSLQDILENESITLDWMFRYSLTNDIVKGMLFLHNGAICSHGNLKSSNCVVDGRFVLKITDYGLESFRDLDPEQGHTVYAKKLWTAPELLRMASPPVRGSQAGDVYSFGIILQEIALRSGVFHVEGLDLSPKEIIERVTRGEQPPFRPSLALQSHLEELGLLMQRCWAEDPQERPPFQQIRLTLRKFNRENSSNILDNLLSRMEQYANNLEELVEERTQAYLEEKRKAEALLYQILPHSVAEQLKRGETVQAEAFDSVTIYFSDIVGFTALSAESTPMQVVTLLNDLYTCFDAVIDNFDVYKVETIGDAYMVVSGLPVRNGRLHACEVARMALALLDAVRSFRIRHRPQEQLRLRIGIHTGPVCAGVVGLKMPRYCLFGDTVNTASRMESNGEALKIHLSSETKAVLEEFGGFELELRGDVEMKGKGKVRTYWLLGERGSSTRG
Procedure, shortened: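 Receptor antagonism read as cGMP-dependent luminescence in hNpr1/pGS-40F HEK293 cells: pre-read after 30 min compound exposure, post-read 20 min after hNppA agonist at 0.1 nM final, all at room temperature, protected from light; A-71915 titration as control.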

[3] = molecular target: Atrial natriuretic peptide receptor 2 (Homo sapiens) (UniProt P20594); assay: Natriuretic polypeptide receptor (hNpr2) antagonism - Pilot subtype selectivity assay (AID 1347050; calls by dose curve; further: potency means the concentration at half of the fitted maximal effect)
Atrial natriuretic peptide receptor 2 (Homo sapiens), sequence (P20594 whole entry, looked up): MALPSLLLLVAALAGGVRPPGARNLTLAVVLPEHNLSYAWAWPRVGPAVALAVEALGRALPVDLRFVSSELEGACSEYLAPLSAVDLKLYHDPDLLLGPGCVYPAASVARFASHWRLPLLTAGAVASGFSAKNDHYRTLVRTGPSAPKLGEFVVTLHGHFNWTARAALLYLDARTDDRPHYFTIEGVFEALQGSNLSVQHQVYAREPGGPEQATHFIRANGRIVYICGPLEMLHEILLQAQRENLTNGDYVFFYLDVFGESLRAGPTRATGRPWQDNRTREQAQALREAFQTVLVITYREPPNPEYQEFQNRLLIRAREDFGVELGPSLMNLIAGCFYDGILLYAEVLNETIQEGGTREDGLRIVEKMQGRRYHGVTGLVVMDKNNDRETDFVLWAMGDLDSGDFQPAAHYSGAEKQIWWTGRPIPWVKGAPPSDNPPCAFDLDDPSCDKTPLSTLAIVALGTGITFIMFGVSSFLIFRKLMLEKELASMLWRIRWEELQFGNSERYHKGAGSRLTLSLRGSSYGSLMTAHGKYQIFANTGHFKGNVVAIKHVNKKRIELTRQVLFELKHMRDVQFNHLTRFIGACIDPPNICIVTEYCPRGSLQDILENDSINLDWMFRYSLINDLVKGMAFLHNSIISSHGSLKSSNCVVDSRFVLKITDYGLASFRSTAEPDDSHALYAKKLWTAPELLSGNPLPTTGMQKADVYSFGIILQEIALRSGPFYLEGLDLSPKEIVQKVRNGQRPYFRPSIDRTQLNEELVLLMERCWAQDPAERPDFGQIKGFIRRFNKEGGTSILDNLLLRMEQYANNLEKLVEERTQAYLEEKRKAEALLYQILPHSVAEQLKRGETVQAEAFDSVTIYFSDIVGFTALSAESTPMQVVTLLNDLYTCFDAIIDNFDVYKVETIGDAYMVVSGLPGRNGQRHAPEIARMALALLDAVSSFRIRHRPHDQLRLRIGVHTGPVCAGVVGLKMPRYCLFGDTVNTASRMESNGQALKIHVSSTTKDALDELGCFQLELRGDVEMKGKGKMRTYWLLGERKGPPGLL
Procedure, shortened: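 Antagonist mode: compounds (LOPAC1280, seven 1:5 dilutions) added 30 min before 1 nM hNppC stimulation of hNpr2-HEK293 cGMP-sensor cells; luminescence read before and 20 min after agonist at ambient temperature.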

[4] = NS1 protein of Zika virus - qHTS assay to identify small molecule inhibitors in human HEK 293 cells (AID 1347053); further: nearly all actives have a fitted effect of over 55% in size; further: potency means the concentration at half of the fitted maximal effect
Procedure, shortened: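 Readout was TR-FRET using paired anti-NS1 antibodies after 24 h infection of HEK 293 cells with ZIKV MR766 (MOI = 0.5). Compound preceded virus by 1 h; reduced signal reflects lower NS1 expression.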

[5] = molecular target: T1, Tyrosine-protein phosphatase non-receptor type substrate 1 (Homo sapiens) + Leukocyte surface antigen CD47 (Homo sapiens) (UniProt P78324+Q08722); assay: CD47-SIRPalpha protein protein interaction - LANCE assay qHTS validation (AID 1347057; active means well fitted curve in the direction sought with a large enough effect in the signal ratio, with a control signal flat, not every such curve was filed as active; the % refers to the signal ratio; further: series mostly up to about 38 µM)
T1 sequence (P78324 whole entry, looked up, the tested form may be a part): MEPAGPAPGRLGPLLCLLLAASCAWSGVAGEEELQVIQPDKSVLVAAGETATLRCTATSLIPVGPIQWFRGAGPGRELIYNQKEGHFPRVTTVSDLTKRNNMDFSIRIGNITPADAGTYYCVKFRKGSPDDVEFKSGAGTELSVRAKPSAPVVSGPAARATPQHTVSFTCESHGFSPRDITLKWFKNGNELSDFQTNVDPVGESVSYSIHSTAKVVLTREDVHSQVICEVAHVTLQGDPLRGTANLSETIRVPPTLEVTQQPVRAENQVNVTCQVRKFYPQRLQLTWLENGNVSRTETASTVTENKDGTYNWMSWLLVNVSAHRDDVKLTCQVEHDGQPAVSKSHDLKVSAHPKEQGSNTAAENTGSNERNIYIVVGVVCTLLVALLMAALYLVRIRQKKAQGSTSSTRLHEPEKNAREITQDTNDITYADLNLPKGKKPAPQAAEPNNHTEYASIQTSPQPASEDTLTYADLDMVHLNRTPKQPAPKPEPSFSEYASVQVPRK
T1 sequence (Q08722 whole entry, looked up, the tested form may be a part): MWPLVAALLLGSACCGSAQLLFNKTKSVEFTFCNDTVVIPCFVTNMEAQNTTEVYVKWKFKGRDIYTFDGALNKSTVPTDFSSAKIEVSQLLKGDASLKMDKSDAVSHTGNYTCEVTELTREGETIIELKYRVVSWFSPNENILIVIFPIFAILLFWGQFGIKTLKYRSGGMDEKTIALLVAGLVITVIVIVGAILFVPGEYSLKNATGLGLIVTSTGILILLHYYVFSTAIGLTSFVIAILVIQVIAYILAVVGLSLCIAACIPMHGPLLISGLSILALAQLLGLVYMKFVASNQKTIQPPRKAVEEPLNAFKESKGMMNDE
Procedure, shortened: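 Inhibition of soluble CD47/SIRPalpha ectodomain association by titrated compounds, measured as 665/615 nm time-resolved FRET ratio after sequential 30 min room-temperature incubations.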

[6] = molecular target: Parathyroid hormone/parathyroid hormone-related peptide receptor (Homo sapiens) (UniProt Q03431); assay: qHTS for PTHR1 Agonists: Optimization Screen against the NCGC LOPAC library (AID 1347079);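 further: GloSensor cAMP luminescence in HEK-293 GP2 cells expressing human PTHR1 with IBMX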
Parathyroid hormone/parathyroid hormone-related peptide receptor (Homo sapiens), sequence (Q03431 whole entry, looked up): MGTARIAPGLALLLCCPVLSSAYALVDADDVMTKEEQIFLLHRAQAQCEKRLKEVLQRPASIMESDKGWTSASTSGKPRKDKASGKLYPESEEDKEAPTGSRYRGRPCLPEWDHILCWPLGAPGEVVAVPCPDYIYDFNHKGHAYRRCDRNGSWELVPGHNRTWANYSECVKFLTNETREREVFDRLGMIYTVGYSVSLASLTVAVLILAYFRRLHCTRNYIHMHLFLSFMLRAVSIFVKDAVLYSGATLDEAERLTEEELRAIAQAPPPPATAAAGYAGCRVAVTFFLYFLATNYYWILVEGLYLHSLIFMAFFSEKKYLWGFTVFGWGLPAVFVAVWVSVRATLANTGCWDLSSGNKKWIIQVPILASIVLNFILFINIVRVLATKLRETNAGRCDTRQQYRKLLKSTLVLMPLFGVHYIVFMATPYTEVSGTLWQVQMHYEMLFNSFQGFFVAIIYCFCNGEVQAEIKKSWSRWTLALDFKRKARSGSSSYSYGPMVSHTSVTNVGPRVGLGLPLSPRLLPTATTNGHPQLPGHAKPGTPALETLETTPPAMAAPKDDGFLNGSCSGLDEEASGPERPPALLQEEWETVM
Procedure, shortened: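 Signal increase flags agonism. GP2 cells, derived from HEK-293, express human PTHR1 and a GloSensor cAMP construct.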

[7] = qHTS of pediatric cancer cell lines to identify multiple opportunities for drug repurposing: Primary screen for A673 cells (AID 1347092); further: nearly all actives have a fitted effect of over 45% in size; further: potency means the concentration at half of the fitted maximal effect
Procedure, shortened: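 48 h compound exposure, A673, 500-1,000 cells/well, 37 degrees C/5% CO2. MIPE: 11-point, 0.78 nM-46 µM; NPC: 8-point, 0.59 nM-46 µM (final). Readout CellTiter-Glo luminescence after 15 min RT.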

[8] = qHTS of pediatric cancer cell lines to identify multiple opportunities for drug repurposing: Primary screen for TC32 cells (AID 1347089); further: nearly all actives have a fitted effect of over 60% in size
Procedure, shortened: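 In the primary qHTS, MIPE compounds were tested at 11 concentrations (0.78 nM to 46 µM) and NPC compounds at 8 (0.59 nM to 46 µM) on TC32 cells for 48 h. CellTiter-Glo luminescence gave viability.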

[9] = molecular target: T1, Tyrosine-protein phosphatase non-receptor type substrate 1 (Homo sapiens) + Leukocyte surface antigen CD47 (Homo sapiens); assay: CD47-SIRPalpha protein protein interaction - HTRF assay qHTS validation (AID 1347058; active means well fitted curve in the direction sought with a large enough effect in the signal ratio, not every such curve was filed as active; the % refers to the signal ratio; further: series mostly up to about 38 µM)
Procedure, shortened: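 Soluble extracellular domains (6His-CD47, Avi-tag-biotinylated SIRPalpha) in PBS pH 7.4 with 0.05% IGEPAL CA-630. Compounds were preincubated 30 min at RT with CD47 and anti-His-Eu, then SIRPalpha and SAV-XL665 were added. TR-FRET 665/615 ratio.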

[10] = molecular target: T1, Tyrosine-protein phosphatase non-receptor type substrate 1 (Homo sapiens) + Leukocyte surface antigen CD47 (Homo sapiens); assay: CD47-SIRPalpha protein protein interaction - Alpha assay qHTS validation (AID 1347059);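 further: bead proximity luminescence from CD47 binding SIRPalpha after compound preincubation with SIRPalpha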
Procedure, shortened: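 AlphaScreen signal between CD47-His (12.5 nM) and biotin-SIRPalpha (25 nM) soluble extracellular domains, bead-captured via Ni-NTA and streptavidin. Compounds, in 7-point titrations, met SIRPalpha 30 min before CD47; PBS pH 7.4 with 0.05% IGEPAL.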

[11] = qHTS of pediatric cancer cell lines to identify multiple opportunities for drug repurposing: Primary screen for SJ-GBM2 cells (AID 1347091)
Procedure, shortened: (§1)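 Cell viability, CellTiter-Glo luminescence; 500-1,000 cells/well, 8- or 11-point titration, 48 h compound exposure at 37 degrees C, 5% CO2. Controls: DMSO neutral, bortezomib 2.3 µM final as positive.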

[12] = qHTS of pediatric cancer cell lines to identify multiple opportunities for drug repurposing: Primary screen for SK-N-MC cells (AID 1347093); further: potency means the concentration at half of the fitted maximal effect; on activity change, negative = cytotoxic: series mostly up to about 46 µM
Procedure, shortened: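 Metabolically active cells were quantified by ATP-dependent luminescence (CellTiter-Glo, 15 min at room temperature) following 48 h treatment. Cells had been plated at 500-1,000 per well and settled for 5 h beforehand.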

[13] = qHTS of pediatric cancer cell lines to identify multiple opportunities for drug repurposing: Primary screen for DAOY cells (AID 1347090); further: series mostly up to about 46 µM; nearly all actives have a fitted effect of over 55% in size
Procedure, shortened: as §1

Compound	outcome [1]	outcome [2]	Potency [3]	Potency [4]	outcome [5]	Potency [6]	Potency [7]	Potency [8]	outcome [9]	outcome [10]	Potency [11]	Potency [12]	Potency [13]	activity change, negative = cytotoxic [8]
CN(C)CCCN1c2ccccc2Sc2ccc(Cl)cc21	inactive	inactive	14.7 µM (active)	7.08 µM (active)	inactive	inactive	21.1 µM (active)							
CNCCC(Oc1ccc(C(F)(F)F)cc1)c1ccccc1 (stereo not given)				inactive		inactive		inactive						
OCc1cc(C(O)CNCCCCCCOCCCCc2ccccc2)ccc1O (stereo not given)	inactive	inactive	inactive	inactive	inactive	inactive	21.1 µM (active)	inactive	inactive	inactive				
COC(=O)C1=C(C)NC(C)=C(C(=O)OC)C1c1ccccc1[N+](=O)[O-]		inactive	13.1 µM (active)	inactive	inactive	inactive	inactive	inactive			inactive			
CCCCN(CCCC)CC(O)c1cc(Cl)cc2c1-c1ccc(Cl)cc1/C2=C/c1ccc(Cl)cc1 (stereo not given)				inactive	inactive			inactive				inactive		
COCCOC(=O)C1=C(C)NC(C)=C(C(=O)OC/C=C/c2ccccc2)C1c1cccc([N+](=O)[O-])c1 (stereo not given)		inactive	inactive		inactive	inactive		inactive					inactive	
NC1[C@H]2CN(c3nc4c(cc3F)c(=O)c(C(=O)O)cn4-c3ccc(F)cc3F)C[C@@H]12 (stereo not given in full)				inactive	inactive		13.3 µM (active)			inactive	inactive	inactive		
CC(=O)c1ccc2c(c1)N(CCCN(C)C)c1ccccc1S2				inactive	inactive					inactive	inactive	inactive		
C[C@]12C[C@H](O)[C@H]3[C@@H](CCC4=CC(=O)CC[C@@]43C)[C@@H]1CC[C@@H]2C(=O)CO	inactive	inactive	inactive	inactive	inactive	inactive	inactive	inactive	inactive	inactive	inactive	inactive	inactive	
CN(C)CCC=C1c2ccccc2CCc2ccccc21	inactive	inactive		inactive	inactive	inactive		inactive	inactive	inactive			inactive	
O=C1N=C(O)CN1/N=C/c1ccc(-c2ccc([N+](=O)[O-])cc2)o1	inactive	inactive	inactive	inactive		inactive	inactive			inactive	inactive	5.31 µM (active)		
C[C@](N)(Cc1ccc(O)cc1)C(=O)O	inactive	inactive	inactive	inactive	inactive	inactive			inactive	inactive		0.001 µM (active)		12.9% [at 4.81 µM]
